Screens as filed in PubChem.
Shown are actives, neighbours in structure and some others; about 4.8% of the full set was active somewhere.
DAX1 inh-1: inhibits human nuclear receptor DAX1; HEK293 Gal4-DAX1 luciferase reporter, luminescence; inhibition, % at 6.75 µM; 340,000 tested, 0.99% active; AID 504766;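 active means inhibition above the mean over all tested compounds plus 3 SD, cut at about 4.2% in these data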;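 further: 0% = DAX1-transfected cells with DMSO and 100% = empty-vector control cells with DMSO; inhibition shows as a rise in luminescence from relieved DAX1 repression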
ssDAF12 agonist: activates DAF-12 receptor from parasite S. stercoralis | HEK293 ssDAF-12/GRIP1 lit1-tk-luc reporter, luminescence; % of 3 µM dafachronic acid response | 370,000 tested, 1% active | activation, % at 6.8 µM;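 active means activation above the mean over all tested compounds plus 3 SD, cut at about 0.9% in these data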;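 further: 0% = DMSO-only wells and 100% = 3 µM delta7-dafachronic acid wells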
hcDAF12 agonist: activators of H. contortus DAF-12 nuclear receptor; activation, % at 6.8 µM; AID 652067; HEK293 hcDAF-12 lit1-tk-luc reporter, luminescence; 0% DMSO, 100% Δ7-dafachronic acid; 370,000 tested, 1.4% active;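 active means activation above the mean of all tested compounds plus 3 SD, cut at about 5.5% in these data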;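 further: 100% = response to 3 µM Δ7-dafachronic acid high control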
DAX1 inh-2: inhibitors of DAX1 repression of SF-1 activated StAR promoter. HEK293T StAR-luciferase reporter, SF-1/DAX-1 repression relief. inhibition, % at 6.8 µM. 370,000 tested, 1.1% active. AID 652010;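 active means inhibition above the mean over all tested compounds plus 3 SD, cut at about 3.6% in these data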;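 further: 0% = DAX-1 cells with DMSO and 100% = cells lacking DAX-1 with DMSO; higher inhibition means more luminescence from relief of DAX-1 repression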
hgDAF-12 ag: hgDAF-12 agonism, primary luciferase screen; HEK293 GAL4-hgDAF12 UAS-luciferase reporter, agonist luminescence; normalized to butyrate control; activation, % at 6.8 µM; 370,000 tested, 1.8% active;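 active means activation above a cutoff set at the mean of all screened compounds plus 3 SD, cut at about 10% in these data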;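 further: 0% = DMSO wells and 100% = sodium butyrate wells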
SMARCA2 activ: SMARCA2 function activation, primary screen; MG213 cells, MMTV-luciferase reporter, dexamethasone, overnight; activation, % at 9.1 µM; 370,000 tested, 1% active; AID 652017; in the data active means activation above about 7.8%;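 further: 0% = vehicle wells and 100% = reference activator wells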
hgDAF12 ag: hgDAF-12 agonism, confirmation assay; HEK293 GAL4-hgDAF12 luciferase reporter, agonist mode; percent of butyrate response; AID 743050; activation, % at 6.8 µM; 3,300 tested, 80% active; shares compounds with hgDAF-12 ag;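 active means mean activation over triplicate wells above the hit cutoff derived from the earlier primary screen, cut at about 11% in these data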;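 further: 0% = DMSO low control and 100% = 2 mM sodium butyrate high control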
LXRb DAF12 ctr: counter-screen for DAF-12 agonists: agonists of human LXR-beta; 3,300 tested, under 10 active; shares compounds with hgDAF-12 ag; activation, % at 6.8 µM; HEK293 Gal4-LXR luciferase reporter, 24 h;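 active means mean activation of the triplicate above a set limit carried over from the primary screen, none filed active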
Target sequence (P55055 whole entry, looked up, the tested form may be a part): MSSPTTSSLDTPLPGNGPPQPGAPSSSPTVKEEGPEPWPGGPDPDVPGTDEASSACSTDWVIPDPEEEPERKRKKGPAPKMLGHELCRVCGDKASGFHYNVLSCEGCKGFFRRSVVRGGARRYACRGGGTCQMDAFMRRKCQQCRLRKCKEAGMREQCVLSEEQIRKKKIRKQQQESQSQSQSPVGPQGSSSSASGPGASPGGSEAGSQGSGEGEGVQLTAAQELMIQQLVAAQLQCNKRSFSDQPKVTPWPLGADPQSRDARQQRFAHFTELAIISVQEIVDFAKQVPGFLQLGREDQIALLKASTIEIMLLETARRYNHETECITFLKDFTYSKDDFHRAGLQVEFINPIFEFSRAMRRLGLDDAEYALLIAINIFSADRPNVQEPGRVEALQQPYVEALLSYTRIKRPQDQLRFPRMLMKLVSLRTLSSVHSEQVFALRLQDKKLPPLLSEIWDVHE
Starred values were filed as active, the others as inactive.

`CCc1nc2cc3sc(CC)nc3cc2s1` gave DAX1 inh-1 0, ssDAF12 agonist 0, hcDAF12 agonist 2, DAX1 inh-2 2, hgDAF-12 ag 16*, SMARCA2 activ 4, hgDAF12 ag 13* and LXRb DAF12 ctr 1.
CCCNC(=O)c1ccc(S(=O)(=O)c2ccc(OC)cc2)c([N+](=O)[O-])c1 was read as DAX1 inh-1 0, ssDAF12 agonist -2, hcDAF12 agonist -5, DAX1 inh-2 -1, hgDAF-12 ag -4 and SMARCA2 activ -4.
Screening O=C(Nc1ccccc1)OCCCc1ccccc1 returned DAX1 inh-1 1, ssDAF12 agonist -1, hcDAF12 agonist 0, DAX1 inh-2 1, hgDAF-12 ag 16*, SMARCA2 activ 6, hgDAF12 ag 12* and LXRb DAF12 ctr 0.
For Cc1cccc(C(=O)O/N=C(\N)c2cccc([N+](=O)[O-])c2)c1 the results were DAX1 inh-1 0.
Screening CCc1cc2cc(C(=O)Nc3ccccc3F)sc2s1 returned DAX1 inh-1 4, ssDAF12 agonist 0, hcDAF12 agonist 6.4*, DAX1 inh-2 3, hgDAF-12 ag 15*, SMARCA2 activ 3, hgDAF12 ag 18* and LXRb DAF12 ctr 1.
Screening COc1cccc(Cn2cc(COC(=O)N3CCCC3)nn2)c1 returned ssDAF12 agonist -2, hcDAF12 agonist -2, DAX1 inh-2 0, hgDAF-12 ag -1 and SMARCA2 activ -6.
`COc1ccc(/C=N/N2CCOCC2)cc1COc1ccc(F)cc1` gave DAX1 inh-1 2, ssDAF12 agonist -1, hcDAF12 agonist 1, DAX1 inh-2 0, hgDAF-12 ag 4 and SMARCA2 activ 0.
`COc1ccc(/C=C/C(Cc2cccc(C(C)=O)c2)c2ccc(C)cc2)cc1` (stereo unspecified) gave ssDAF12 agonist -1, hcDAF12 agonist -3, DAX1 inh-2 -3, hgDAF-12 ag -1 and SMARCA2 activ -5.
Cc1ccc(N=C(NOC(=O)c2ccccc2)c2nonc2N)c(C)c1 was read as DAX1 inh-1 1, ssDAF12 agonist -1, hcDAF12 agonist 1, DAX1 inh-2 0, hgDAF-12 ag 0 and SMARCA2 activ 1.
For COc1ccccc1/C=N/Nc1nccnc1Cl the results were DAX1 inh-1 1, ssDAF12 agonist 0, hcDAF12 agonist 5.8*, DAX1 inh-2 3, hgDAF-12 ag 14*, SMARCA2 activ 3, hgDAF12 ag 10* and LXRb DAF12 ctr 0.
`COc1cccc(Nc2nc3ccc(OC)cc3s2)c1` gave DAX1 inh-1 2, ssDAF12 agonist 0, hcDAF12 agonist 3, DAX1 inh-2 3, hgDAF-12 ag 17*, SMARCA2 activ 0, hgDAF12 ag 18* and LXRb DAF12 ctr 1.
Clc1ccc(-n2nnnc2SCc2cn3ccccc3n2)cc1 was read as DAX1 inh-1 -1, ssDAF12 agonist -1, hcDAF12 agonist -1, DAX1 inh-2 0, hgDAF-12 ag 4 and SMARCA2 activ 1.
`CCCCC(=O)Nc1cc(C)c(NC(=O)c2cccs2)cn1` gave DAX1 inh-1 0, ssDAF12 agonist -2, hcDAF12 agonist -2, DAX1 inh-2 0, hgDAF-12 ag 0 and SMARCA2 activ 2.
Screening Cc1ccc(SCn2nnc3ccccc3c2=O)c(C)c1 returned DAX1 inh-1 1, ssDAF12 agonist -1, hcDAF12 agonist 0, DAX1 inh-2 1, hgDAF-12 ag 14*, SMARCA2 activ 5, hgDAF12 ag 12* and LXRb DAF12 ctr 0.
